# In PubChem BioAssay (NCATS):
# Results filed as inconclusive are left out. Entries that show only a call come without a potency. Activity calls are given as the source filed them. The call rests on the fitted dose curve; in most records, active means well fitted curve in the direction sought with a large enough effect; inconclusive means small, poorly fitted or top-dose-only effect, or another doubt; inactive means no such curve, though single readings can be large; an effect the other way counts as inactive or inconclusive.
# Test system: not listed separately
# Test: Inducers of the Endoplasmic Reticulum Stress Response (ERSR) in human glioma: Validation (AID 504836)
# Conditions: human glioma cells, ER stress response reporter; series mostly up to 38.3 µM
# Summary of the method: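 Stably transfected U87-MG glioma cells carrying a GRP78-based luciferase sensor; 16 h compound incubation. Luminescence end-point read 10 min after Bright-Glo addition at room temperature.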
row,Compound,outcome
1,Clc1ccc(Cn2c(CN3CCCC3)nc3ccccc32)cc1,inactive
2,N[C@@H](Cc1c[nH]c2ccc(O)cc12)C(=O)O,inactive
3,C(=C\c1ccccc1)/CN1CCN(C(c2ccccc2)c2ccccc2)CC1,inactive
4,CC1=C(CC(=O)O)c2cc(F)ccc2/C1=C\c1ccc(S(C)(=O)=O)cc1,inactive
5,CC(C)COCC(CN(Cc1ccccc1)c1ccccc1)N1CCCC1 (configuration not stated),inactive
6,Cc1ccc(N(CC2=NCCN2)c2cccc(O)c2)cc1,inactive
7,CCOC(=O)C(C)(C)Oc1ccc(Cl)cc1,inactive
8,CNC(=O)Oc1ccc2c(c1)[C@]1(C)CCN(C)[C@@H]1N2C,inactive
9,CC[C@H]1CN2CCc3cc(OC)c(OC)cc3[C@@H]2C[C@@H]1C[C@H]1NCCc2cc(OC)c(OC)cc21,inactive
10,C[C@]12CCC(=O)C=C1CC[C@@H]1[C@@H]2[C@@H](O)C[C@@]2(C)[C@H]1CC[C@]2(O)C(=O)CO,inactive
11,Cc1cc(C(C)(C)C)cc(C)c1CC1=NCCN1,inactive
12,CSc1ccc2c(c1)C(N1CCN(C)CC1)Cc1ccccc1S2 (configuration not stated),inactive
13,CN1C[C@H](C(=O)N[C@]2(C)O[C@@]3(O)[C@@H]4CCCN4C(=O)[C@H](Cc4ccccc4)N3C2=O)C[C@@H]2c3cccc4[nH]cc(c34)C[C@H]21,inactive
14,C[C@]12C=CC(=O)C=C1CC[C@H]1[C@@H]3C[C@@H](O)[C@](O)(C(=O)CO)[C@@]3(C)C[C@H](O)[C@@]12F,inactive
15,NS(=O)(=O)c1cc2c(cc1Cl)NCNS2(=O)=O,inactive
16,CC(=O)[C@@]1(O)CC[C@H]2[C@@H]3CCC4=CC(=O)CC[C@]4(C)[C@H]3CC[C@@]21C,inactive
17,Cc1ccc(C(=O)Nc2ccc(S(=O)(=O)O)c3cc(S(=O)(=O)O)cc(S(=O)(=O)O)c23)cc1NC(=O)c1cccc(NC(=O)Nc2cccc(C(=O)Nc3cc(C(=O)Nc4ccc(S(=O)(=O)O)c5cc(S(=O)(=O)O)cc(S(=O)(=O)O)c45)ccc3C)c2)c1,inactive

# Target: Ubiquitin carboxyl-terminal hydrolase 1 (Homo sapiens) (UniProt O94782)
# Test: Inhibitors of USP1/UAF1: Pilot qHTS (AID 504865);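 further: rhodamine fluorescence freed from ubiquitin-rhodamine substrate followed over time; top concentration of the series differs between compounds; nearly all actives have a fitted effect of over 35% in size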
# Conditions: purified USP1/UAF1, Ub-rhodamine cleavage fluorescence; series mostly up to 114 µM
# Summary of the method: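 1nM USP1/UAF1 + cpd, 15 min RT; start w/ Ub-Rho 150nM final; kinetic FL 480/540 nm, 6 reads q60 s. Buffer 50mM HEPES pH 7.8, 0.5mM EDTA, 1mM TCEP, 0.01% Tween-20, 0.1 mg/ml BSA.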
# Sequence of Ubiquitin carboxyl-terminal hydrolase 1 (Homo sapiens) (O94782 whole entry, looked up): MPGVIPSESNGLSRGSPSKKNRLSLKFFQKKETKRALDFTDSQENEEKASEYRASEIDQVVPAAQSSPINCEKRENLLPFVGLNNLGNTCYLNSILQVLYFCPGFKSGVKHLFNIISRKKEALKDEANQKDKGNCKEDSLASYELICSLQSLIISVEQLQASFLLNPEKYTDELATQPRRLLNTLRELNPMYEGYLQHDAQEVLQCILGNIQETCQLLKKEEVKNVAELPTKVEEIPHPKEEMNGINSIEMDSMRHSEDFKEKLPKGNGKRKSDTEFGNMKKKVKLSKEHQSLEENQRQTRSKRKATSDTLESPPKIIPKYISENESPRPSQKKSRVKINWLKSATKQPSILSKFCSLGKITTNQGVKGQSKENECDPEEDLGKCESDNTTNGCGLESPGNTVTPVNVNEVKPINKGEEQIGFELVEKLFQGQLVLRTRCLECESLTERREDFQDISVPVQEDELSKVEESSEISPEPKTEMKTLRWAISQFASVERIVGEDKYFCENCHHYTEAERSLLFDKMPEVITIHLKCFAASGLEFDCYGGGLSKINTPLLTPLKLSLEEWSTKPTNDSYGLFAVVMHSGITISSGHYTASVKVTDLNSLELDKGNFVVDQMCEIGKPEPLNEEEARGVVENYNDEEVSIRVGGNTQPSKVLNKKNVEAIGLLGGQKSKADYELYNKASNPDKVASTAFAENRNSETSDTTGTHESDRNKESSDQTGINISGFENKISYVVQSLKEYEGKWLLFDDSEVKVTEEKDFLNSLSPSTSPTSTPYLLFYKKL
row,Compound,Potency
1,Clc1ccc(C(OCCN2CCCCC2)c2ccccc2)cc1 (configuration not stated),inactive
2,Nc1ccc(N)cc1,inactive
3,CC(Cc1ccccc1)NCc1ccccc1Cl (configuration not stated),inactive
4,CN(C)CC/C=C1\c2ccccc2Sc2ccc(Cl)cc21,inactive
5,Cc1ncc2n1-c1ccc(Cl)cc1C(c1ccccc1F)=NC2,inactive
6,CCCC(C)C1(CC)C(=O)N=C(S)NC1=O (configuration not stated),inactive
7,CCC1(c2ccccc2)CCC(=O)NC1=O (configuration not stated),inactive
8,CC(C)(O)C(Cl)(Cl)Cl,inactive
9,CNC(=O)NC(O)C(Cl)(Cl)Cl (configuration not stated),inactive
10,O=C(CCCN1CCC(n2c(=O)[nH]c3ccccc32)CC1)c1ccc(F)cc1,inactive
11,NC(=O)OCCCc1ccccc1,inactive
12,CNC(=O)Oc1ccc2c(c1)[C@]1(C)CCN(C)[C@@H]1N2C,inactive
13,CC[C@H]1CN2CCc3cc(OC)c(OC)cc3[C@@H]2C[C@@H]1C[C@H]1NCCc2cc(OC)c(OC)cc21,inactive
14,C[C@]12C=CC(=O)C=C1CC[C@@H]1[C@@H]2CC[C@@]2(C)[C@H]1CC[C@]2(C)O,inactive
15,CN(C)C(=O)Oc1cc(OC(=O)N(C)C)cc(C(O)CNC(C)(C)C)c1 (configuration not stated),inactive
16,C[N+]1(CCC(C(N)=O)(c2ccccc2)c2ccccc2)CCCCC1,inactive
17,OC(O)C(Cl)(Cl)Cl,inactive
18,C[N+](C)(C)CCOC(=O)C(O)(c1ccccc1)c1ccccc1,inactive
19,CC(C)(C)OC(=O)c1ncn2c1[C@@H]1CCCN1C(=O)c1c(Br)cccc1-2,inactive
20,CN1C[C@H](C(=O)N[C@]2(C)O[C@@]3(O)[C@@H]4CCCN4C(=O)[C@H](Cc4ccccc4)N3C2=O)C[C@@H]2c3cccc4[nH]cc(c34)C[C@H]21,inactive
21,Cc1c(Cl)c(=O)oc2cc(OP(=O)(OCCCl)OCCCl)ccc12,inactive
22,CC(C)[N+](C)(CCC(C(N)=O)(c1ccccc1)c1ccccc1)C(C)C,inactive
23,CCN1CCCC(OC(=O)C(c2ccccc2)c2ccccc2)C1 (configuration not stated),inactive
24,C[C@]12CC[C@H]3[C@@H](CC=C4C[C@@H](O)CC[C@@]43C)[C@@H]1CC[C@@H]2O,inactive
25,CN1C(=O)CN=C(c2ccccc2)c2cc([N+](=O)[O-])ccc21,inactive
